Test results as given in PubChem BioAssay (NCATS).
Records with an inconclusive call do not appear. Values without a mark were called inactive. Calls follow the shape of the dose curve; as a rule, active = well fitted inhibition curve with a large enough effect; inconclusive = small, poorly fitted or top-dose-only effect, or effect the other way; inactive = flat fitted curve, though single readings scatter.

What follows are compounds tested against ATP-dependent 6-phosphofructokinase (Trypanosoma brucei brucei) (UniProt O15648) (assay: qHTS Assay to Find Inhibitors of T. brucei phosphofructokinase: hit validation (AID 492961;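 also: luminescence reports ADP formed as PFK phosphorylates fructose-6-phosphate with ATP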)). Conditions: T. brucei PFK, ADP-Glo luminescence; series mostly up to 51.4 µM; activity change, negative = inhibition: at the top concentration.
Outline: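 ADP-Glo luminescence read-out of ADP formed by 1.25 nM PFK from 0.1 mM ATP and 0.5 mM F6P (TEA pH 8.0, 45 min, RT). Compounds titrated; activity normalized to no-enzyme and full-enzyme controls.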
% is scaled to controls: 0 for no effect and ±100 for the full control effect.

Chain of ATP-dependent 6-phosphofructokinase (Trypanosoma brucei brucei) (O15648 whole entry, looked up): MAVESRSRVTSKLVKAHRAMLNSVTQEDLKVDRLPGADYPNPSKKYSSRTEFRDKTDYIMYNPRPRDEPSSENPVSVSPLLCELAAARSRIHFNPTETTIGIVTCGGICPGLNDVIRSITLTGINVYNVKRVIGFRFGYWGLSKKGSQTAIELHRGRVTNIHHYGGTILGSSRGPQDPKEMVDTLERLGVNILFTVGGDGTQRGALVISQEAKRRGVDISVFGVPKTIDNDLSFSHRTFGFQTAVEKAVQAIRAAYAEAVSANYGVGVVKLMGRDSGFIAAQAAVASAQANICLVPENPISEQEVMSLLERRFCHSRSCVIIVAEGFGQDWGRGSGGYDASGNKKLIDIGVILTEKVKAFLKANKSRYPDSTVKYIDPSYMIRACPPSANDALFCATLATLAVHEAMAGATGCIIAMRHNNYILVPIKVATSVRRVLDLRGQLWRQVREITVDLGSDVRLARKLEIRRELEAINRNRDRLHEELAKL

Structure (SMILES)	activity change, negative = inhibition
CNC[C@@H](O)[C@@H](O)[C@H](O)[C@H](O)CO	-3.28%
CCN(CC)CCOc1ccc(Cc2ccccc2)cc1	-4.76%
COC(=O)C1=C(C)NC(C)=C(C(=O)OCCCN2CCC(c3ccccc3)(c3ccccc3)CC2)C1c1cccc([N+](=O)[O-])c1 (centres undefined)	3.65%
Cc1cc(C2CCCCC2)n(O)c(=O)c1	-12.6% [at 24.3 µM]
CCCc1cc(=O)[nH]c(=S)[nH]1	7.26%
CCOc1cc(CC(=O)N[C@@H](CC(C)C)c2ccccc2N2CCCCC2)ccc1C(=O)O	6.63% [at 24.3 µM]
O=P(O)(O)C(O)(Cn1ccnc1)P(=O)(O)O	13.3%
CN(C)CCc1c[nH]c2ccc(Cn3cncn3)cc12	-13%
CC1(C)CCC(C)(C)c2cc(NC(=O)c3ccc(C(=O)O)cc3)ccc21	-0.533%
CC1=C(C)C(=O)C(C(CCCCCC(=O)O)c2ccccc2)=C(C)C1=O (centres undefined)	-7.02%
CC(S)C(=O)NCC(=O)O (centres undefined)	-6.02%
Clc1ccc(C(Cn2ccnc2)OCc2ccsc2Cl)c(Cl)c1 (centres undefined)	1.94%
C[C@H](Cn1cnc2c(N)ncnc21)OCP(=O)(O)O	5.26%
CN(C)C(=O)COC(=O)Cc1ccc(OC(=O)c2ccc(N=C(N)N)cc2)cc1	8.7%
O=C(O)CCNC(=O)c1ccc(N=Nc2ccc(O)c(C(=O)O)c2)cc1	3.33%
CC(C)[C@H](N)C(=O)OCCOCn1cnc2c(=O)[nH]c(N)nc21	3.91%
O=C(O)c1cn(-c2ccc(F)cc2)c2cc(N3CCNCC3)c(F)cc2c1=O	3.97%

Structure (SMILES)	activity change, negative = inhibition
O=C(CS(=O)Cc1ccco1)NCC=CCOc1cc(CN2CCCCC2)ccn1 (centres undefined)	-0.927%
CS(=O)(=O)OCCCCOS(C)(=O)=O	-12.3%
N=C(N=C(N)N)N1CCOCC1	-6.33% [at 24.3 µM]
O=c1oc2cc(O)ccc2s1	-18.5%
CN1CCC(=C2c3ccccc3CCc3sccc32)CC1	-0.977%
Nc1cc(C(Cl)=C(Cl)Cl)c(S(N)(=O)=O)cc1S(N)(=O)=O	3.11% [at 24.3 µM]
COC1=C(OC)C(=O)C(CCCCCCCCCCO)=C(C)C1=O	3.14%
Cc1cc2cc3c(C)cc(=O)oc3c(C)c2o1	-7.9% [at 24.3 µM]
CCN(CCO)CCCC(C)Nc1ccnc2cc(Cl)ccc12 (centres undefined)	-11.8%
CC(C)(S)[C@@H](N)C(=O)O	-9.35%
O=C(NC(Cc1cc(=O)[nH]c2ccccc12)C(=O)O)c1ccc(Cl)cc1 (centres undefined)	-2.89%
C=C(c1ccc(C(=O)O)cc1)c1cc2c(cc1C)C(C)(C)CCC2(C)C	-0.642%
CC[C@]1(O)C[C@H]2CN(CCc3c([nH]c4ccccc34)[C@@](C(=O)OC)(c3cc4c(cc3OC)N(C=O)[C@H]3[C@@](O)(C(=O)OC)[C@H](OC(C)=O)[C@]5(CC)C=CCN6CC[C@]43[C@@H]65)C2)C1	-6.47%
CC(C)c1ccc2oc3nc(N)c(C(=O)O)cc3c(=O)c2c1	-6.24%
O=C1CCc2ccc(OCCCCN3CCN(c4cccc(Cl)c4Cl)CC3)cc2N1	-8.34%
CCCCC(CC)COC(=O)C(C#N)=C(c1ccccc1)c1ccccc1 (centres undefined)	12.5%
Cn1c(NCCN(CCO)CCCc2ccc([N+](=O)[O-])cc2)cc(=O)n(C)c1=O	-7.85%
